What all share (experiment): NCI-60 one-dose screen, 48 h (100 = growth as untreated, 0 = no growth, -100 = all killed)
One experiment relates to NCI-H226 lung. As to conditions: 10 µM unless noted.
The test system of the next experiment is NCI-H522 lung. As to conditions: 10 µM unless noted.
The test system of another experiment is COLO 205 colon. As to conditions: 10 µM.
The subject of the next experiment is MALME-3M melanoma. Conditions: 10 µM unless noted.
A further experiment concerns HT29 colon. Conditions: 10 µM unless noted.
For another experiment, the system named is SNB-75 CNS. Conditions: 10 µM unless noted.
In the next experiment the test system is PC-3 prostate. As to conditions: 10 µM unless noted.
Another experiment deals with SK-MEL-5 melanoma. As to conditions: 10 µM unless noted.
A further experiment concerns CAKI-1 renal. Conditions: 10 µM unless noted.
Another experiment deals with CCRF-CEM leukemia. Conditions: 10 µM unless noted.
The subject of a further experiment is RPMI-8226 leukemia. As to conditions: 10 µM unless noted.
Another experiment deals with OVCAR-5 ovarian. As to conditions: 10 µM unless noted.
In a further experiment the test system is IGROV1 ovarian. As to conditions: 10 µM.
Another experiment relates to OVCAR-3 ovarian. Conditions: 10 µM unless noted.
The subject of the next experiment is HS 578T breast. Conditions: 10 µM unless noted.
The subject of the next experiment is HOP-92 NSCLC. As to conditions: 10 µM unless noted.
The subject of another experiment is EKVX NSCLC. As to conditions: 10 µM unless noted.
Another experiment has as its system MCF7 breast. Conditions: 10 µM unless noted.

The panel holds about 83,000 compounds, 20% with a hit somewhere; the sample as a whole holds those more often.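 The endpoint reported here, percent growth, reads 100 for growth as untreated, 0 for no net growth and -100 for all cells dead.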 Unmarked numbers belong to inactive results. Calls of active or inactive are those of the source. The calls were made as follows: active = growth percent below 10; inactive = the rest.

Turning to `Cc1cc(C)nc(C)c1.[Cl][Hg][Cl]`, the growth in the experiment with NCI-H226 lung was 120%; in the experiment with NCI-H522 lung, 3.42% (active); in the experiment on COLO 205 colon, 123%; in the experiment on MALME-3M melanoma it was 92.8%; in the experiment on HT29 colon, 95.7%; in the experiment on SNB-75 CNS it was 96%. The growth in the experiment on PC-3 prostate is 95.4%; with SK-MEL-5 melanoma it was 106%; in the experiment with CAKI-1 renal it was 96.4%; in the experiment on CCRF-CEM leukemia, 78.3%; in the experiment with RPMI-8226 leukemia it was 98.9%; in the experiment with OVCAR-5 ovarian, 114%. Moreover, the growth was 106% in the experiment with IGROV1 ovarian, 108% in the experiment on OVCAR-3 ovarian and 108% in the experiment on HS 578T breast.
In the case of `CCCC(C)(C)c1ccc2c(c1)OC(C)(C)[C@@H]1CC=C(C)C[C@@H]21`, the growth is 98.3% in the experiment with NCI-H226 lung; 100% in the experiment with HOP-92 NSCLC; 93.2% with NCI-H522 lung; 93.6% in the experiment with MALME-3M melanoma; 102% with HT29 colon; 88.2% with SNB-75 CNS. Besides, the growth was 102% in the experiment on SK-MEL-5 melanoma; 106% in the experiment with EKVX NSCLC; 84.2% with CCRF-CEM leukemia; 92.9% in the experiment with RPMI-8226 leukemia; 107% in the experiment on OVCAR-5 ovarian; 95.7% in the experiment on IGROV1 ovarian. For the same molecule, the growth in the experiment with MCF7 breast was 93.9%.
Regarding `CCC(CC)(c1ccccc1)C(OC(N)=O)c1ccccc1` (configuration not stated), the growth in the experiment on NCI-H226 lung was 81.8%; with NCI-H522 lung, 78.6%; in the experiment on COLO 205 colon, 86.7%; in the experiment on HT29 colon, 87.7%; in the experiment on SNB-75 CNS, 74.8%; with PC-3 prostate it was 72.3%. Besides, the growth was 89.5% with SK-MEL-5 melanoma; 88.9% in the experiment with CCRF-CEM leukemia; 79.7% in the experiment with RPMI-8226 leukemia; 111% in the experiment on OVCAR-5 ovarian; 73.4% in the experiment on IGROV1 ovarian; 89% in the experiment on OVCAR-3 ovarian. Besides, the growth was 88.2% with HS 578T breast and 81.9% with MCF7 breast.
With `NC(=O)C(Br)CBr` (configuration not stated), the growth with NCI-H226 lung was -18.8% (active); with HOP-92 NSCLC, -83.7% (active); with NCI-H522 lung it was -81.7% (active); in the experiment with COLO 205 colon it was -83.4% (active); with HT29 colon, -21.8% (active); with SNB-75 CNS it was 103%. In addition, the growth in the experiment with PC-3 prostate is 13.9%; in the experiment on SK-MEL-5 melanoma, 55.6%; in the experiment on EKVX NSCLC it was -73.1% (active); in the experiment on CCRF-CEM leukemia, -12.1% (active); with RPMI-8226 leukemia it was -39.3% (active); in the experiment with OVCAR-5 ovarian it was 10.9%. The results for the growth with OVCAR-3 ovarian, in the experiment with HS 578T breast and in the experiment on MCF7 breast were -85.1% (active), 51.1% and 2.57% (active), respectively.

The record behind these values is PubChem BioAssay (NCI).
